The values that follow come from ChEMBL document CHEMBL1961873, “Compounds: GSK PKIS; Assays: Nanosyn kinase panel” (2012).

Molecules are shown by their SMILES.

The target in assay [1] is Dual specificity protein kinase CLK3 (Homo sapiens) (UniProt P49761). Conditions: at 1 µM.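 Note: each value is the mean inhibition of CLK3.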
Assay [2] addresses Dual specificity tyrosine-phosphorylation-regulated kinase 1A (Homo sapiens) (UniProt Q13627). The conditions noted are these: at 0.1 µM.
Assay [3] shares this target. Conditions: at 1 µM.
Assay [4] concerns the target Dual specificity tyrosine-phosphorylation-regulated kinase 1B (Homo sapiens) (UniProt Q9Y463). The conditions noted are these: at 0.1 µM.
The target is the same in assay [5]. The conditions noted are these: at 1 µM.
Assay [6] addresses T1, Dual specificity tyrosine-phosphorylation-regulated kinase 2 (Homo sapiens) (UniProt Q92630).
T1 sequence (whole entry): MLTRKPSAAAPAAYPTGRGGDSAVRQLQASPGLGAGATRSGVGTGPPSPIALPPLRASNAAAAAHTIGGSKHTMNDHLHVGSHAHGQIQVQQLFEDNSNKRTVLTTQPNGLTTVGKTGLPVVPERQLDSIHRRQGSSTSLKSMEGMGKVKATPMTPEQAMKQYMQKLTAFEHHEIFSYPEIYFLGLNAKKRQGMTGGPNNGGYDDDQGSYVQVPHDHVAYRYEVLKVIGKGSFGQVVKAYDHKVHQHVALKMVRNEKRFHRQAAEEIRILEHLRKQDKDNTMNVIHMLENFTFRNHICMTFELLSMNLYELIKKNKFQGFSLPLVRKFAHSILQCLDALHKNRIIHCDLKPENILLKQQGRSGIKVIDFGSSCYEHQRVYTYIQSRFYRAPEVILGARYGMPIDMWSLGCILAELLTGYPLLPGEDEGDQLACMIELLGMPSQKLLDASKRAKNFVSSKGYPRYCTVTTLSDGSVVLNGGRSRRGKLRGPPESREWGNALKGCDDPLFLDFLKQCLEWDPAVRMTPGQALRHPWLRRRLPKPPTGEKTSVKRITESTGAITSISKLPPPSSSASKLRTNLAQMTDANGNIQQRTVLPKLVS
The conditions noted are these: at 0.1 µM.

For assay [7], the target named is T1, Dual specificity tyrosine-phosphorylation-regulated kinase 2 (Homo sapiens). Conditions: at 1 µM.
Assay [8] addresses Glycogen synthase kinase-3 alpha (Homo sapiens) (UniProt P49840). The conditions noted are these: at 0.1 µM.
For assay [9] the target is unchanged. Conditions: at 1 µM.
For assay [10], the target named is Glycogen synthase kinase-3 beta (Homo sapiens) (UniProt P49841). Conditions: at 0.1 µM.
Chain of Glycogen synthase kinase-3 beta (Homo sapiens) (P49841 whole entry, looked up): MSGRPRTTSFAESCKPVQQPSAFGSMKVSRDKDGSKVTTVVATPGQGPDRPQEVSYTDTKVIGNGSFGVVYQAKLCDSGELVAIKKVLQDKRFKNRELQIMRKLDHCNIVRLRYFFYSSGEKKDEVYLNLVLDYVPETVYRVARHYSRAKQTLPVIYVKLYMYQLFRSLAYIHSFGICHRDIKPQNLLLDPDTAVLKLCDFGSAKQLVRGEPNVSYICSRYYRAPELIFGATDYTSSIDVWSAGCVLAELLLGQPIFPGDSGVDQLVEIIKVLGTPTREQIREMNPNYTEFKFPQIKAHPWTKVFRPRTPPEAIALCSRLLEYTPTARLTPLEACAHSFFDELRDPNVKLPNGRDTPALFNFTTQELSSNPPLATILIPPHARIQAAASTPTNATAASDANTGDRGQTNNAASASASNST
For assay [11] the target is unchanged. Conditions: at 1 µM.
For assay [12], the target named is Homeodomain-interacting protein kinase 1 (Homo sapiens) (UniProt Q86Z02). The conditions noted are these: at 0.1 µM.
Chain of Homeodomain-interacting protein kinase 1 (Homo sapiens) (Q86Z02 whole entry, looked up): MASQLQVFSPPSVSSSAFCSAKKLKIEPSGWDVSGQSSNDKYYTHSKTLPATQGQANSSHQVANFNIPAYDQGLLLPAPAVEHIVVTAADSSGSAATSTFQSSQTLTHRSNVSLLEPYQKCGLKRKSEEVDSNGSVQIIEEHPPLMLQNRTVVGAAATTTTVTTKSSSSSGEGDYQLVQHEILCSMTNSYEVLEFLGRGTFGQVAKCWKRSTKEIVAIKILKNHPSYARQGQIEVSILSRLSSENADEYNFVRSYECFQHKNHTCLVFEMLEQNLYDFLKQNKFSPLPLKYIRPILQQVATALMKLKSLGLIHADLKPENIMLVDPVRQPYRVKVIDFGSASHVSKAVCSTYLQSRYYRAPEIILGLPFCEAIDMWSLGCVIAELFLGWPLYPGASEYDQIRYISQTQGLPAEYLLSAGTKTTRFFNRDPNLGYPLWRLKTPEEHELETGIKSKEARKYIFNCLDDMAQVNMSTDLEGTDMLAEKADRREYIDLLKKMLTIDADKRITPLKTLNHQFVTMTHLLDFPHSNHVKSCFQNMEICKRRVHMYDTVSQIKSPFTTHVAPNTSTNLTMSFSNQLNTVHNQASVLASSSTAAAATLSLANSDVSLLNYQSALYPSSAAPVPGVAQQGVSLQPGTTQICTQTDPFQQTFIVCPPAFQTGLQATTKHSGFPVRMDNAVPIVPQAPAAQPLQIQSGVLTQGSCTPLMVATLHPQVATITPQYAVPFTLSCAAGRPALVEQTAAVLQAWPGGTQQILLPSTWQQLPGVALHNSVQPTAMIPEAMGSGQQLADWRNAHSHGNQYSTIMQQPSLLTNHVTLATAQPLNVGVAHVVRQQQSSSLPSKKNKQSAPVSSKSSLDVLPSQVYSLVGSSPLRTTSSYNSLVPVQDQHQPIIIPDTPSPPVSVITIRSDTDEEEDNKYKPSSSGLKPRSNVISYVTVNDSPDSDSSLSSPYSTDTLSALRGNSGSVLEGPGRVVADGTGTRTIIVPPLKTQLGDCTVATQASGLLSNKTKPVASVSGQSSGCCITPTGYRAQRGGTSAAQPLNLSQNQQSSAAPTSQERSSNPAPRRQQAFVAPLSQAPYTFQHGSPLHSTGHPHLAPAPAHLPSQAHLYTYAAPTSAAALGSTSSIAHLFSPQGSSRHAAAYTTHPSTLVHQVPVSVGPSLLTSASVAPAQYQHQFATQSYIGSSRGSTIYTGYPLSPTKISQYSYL
The target is the same in assay [13]. The conditions noted are these: at 1 µM.
Assay [14] has as its target T2, Homeodomain-interacting protein kinase 4 (Homo sapiens) (UniProt Q8NE63).
T2 sequence (whole entry): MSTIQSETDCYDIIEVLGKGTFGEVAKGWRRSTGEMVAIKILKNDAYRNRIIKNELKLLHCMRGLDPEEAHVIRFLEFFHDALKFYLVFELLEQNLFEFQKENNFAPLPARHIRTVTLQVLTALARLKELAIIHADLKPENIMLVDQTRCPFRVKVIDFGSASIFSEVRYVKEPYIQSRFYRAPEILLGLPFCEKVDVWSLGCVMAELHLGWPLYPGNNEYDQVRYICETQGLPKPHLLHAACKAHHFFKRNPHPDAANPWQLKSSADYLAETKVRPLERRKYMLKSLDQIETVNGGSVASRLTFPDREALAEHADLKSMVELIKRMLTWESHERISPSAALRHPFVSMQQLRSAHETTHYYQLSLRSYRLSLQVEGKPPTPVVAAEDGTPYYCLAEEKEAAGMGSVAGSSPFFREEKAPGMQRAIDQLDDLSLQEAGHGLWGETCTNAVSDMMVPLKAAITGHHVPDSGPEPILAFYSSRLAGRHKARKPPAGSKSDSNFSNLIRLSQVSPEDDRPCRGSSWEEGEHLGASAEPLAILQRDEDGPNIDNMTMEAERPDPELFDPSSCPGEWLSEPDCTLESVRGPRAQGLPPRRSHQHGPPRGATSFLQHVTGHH
Conditions: at 0.1 µM.

Assay [15] deals with T2, Homeodomain-interacting protein kinase 4 (Homo sapiens). The conditions noted are these: at 1 µM.
Assay [16] concerns the target Mitogen-activated protein kinase 9 (Homo sapiens) (UniProt P45984). Conditions: at 0.1 µM.
For assay [17] the target is unchanged. Conditions: at 1 µM.
The target of assay [18] is Mitogen-activated protein kinase 1 (Homo sapiens) (UniProt P28482). The conditions noted are these: at 0.1 µM.
Chain of Mitogen-activated protein kinase 1 (Homo sapiens) (P28482 whole entry): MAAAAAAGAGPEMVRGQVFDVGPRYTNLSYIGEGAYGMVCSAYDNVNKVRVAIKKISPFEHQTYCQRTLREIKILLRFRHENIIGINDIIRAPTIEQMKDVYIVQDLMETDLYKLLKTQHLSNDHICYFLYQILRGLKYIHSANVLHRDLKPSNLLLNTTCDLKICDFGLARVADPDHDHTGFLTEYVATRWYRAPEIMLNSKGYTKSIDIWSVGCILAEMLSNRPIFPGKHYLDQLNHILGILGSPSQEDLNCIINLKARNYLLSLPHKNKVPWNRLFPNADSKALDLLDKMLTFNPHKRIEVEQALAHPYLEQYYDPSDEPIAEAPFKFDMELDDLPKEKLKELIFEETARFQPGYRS
The target is the same in assay [19]. The conditions noted are these: at 1 µM.
Assay [20] concerns the target Mitogen-activated protein kinase 3 (Homo sapiens) (UniProt P27361). The conditions noted are these: at 0.1 µM.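 Note: each value is a mean inhibition figure.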

Chain of Dual specificity tyrosine-phosphorylation-regulated kinase 1B (Homo sapiens) (Q9Y463 whole entry, looked up): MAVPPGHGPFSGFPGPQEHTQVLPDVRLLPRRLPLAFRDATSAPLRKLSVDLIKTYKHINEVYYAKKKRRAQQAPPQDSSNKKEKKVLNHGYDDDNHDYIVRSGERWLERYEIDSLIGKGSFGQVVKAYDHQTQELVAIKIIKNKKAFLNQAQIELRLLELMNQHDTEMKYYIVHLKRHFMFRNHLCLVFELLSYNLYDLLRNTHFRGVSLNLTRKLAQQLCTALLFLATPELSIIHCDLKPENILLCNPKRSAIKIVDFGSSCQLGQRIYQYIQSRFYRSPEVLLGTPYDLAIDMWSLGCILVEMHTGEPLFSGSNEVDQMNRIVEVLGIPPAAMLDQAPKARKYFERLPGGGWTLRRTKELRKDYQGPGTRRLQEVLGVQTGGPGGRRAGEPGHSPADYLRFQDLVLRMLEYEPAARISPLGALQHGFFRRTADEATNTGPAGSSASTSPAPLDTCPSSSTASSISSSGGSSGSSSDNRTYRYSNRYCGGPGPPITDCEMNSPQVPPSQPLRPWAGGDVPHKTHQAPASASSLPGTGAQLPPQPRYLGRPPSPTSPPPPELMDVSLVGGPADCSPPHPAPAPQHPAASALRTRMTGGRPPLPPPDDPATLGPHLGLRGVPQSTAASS
Chain of Dual specificity protein kinase CLK3 (Homo sapiens) (P49761 whole entry, looked up): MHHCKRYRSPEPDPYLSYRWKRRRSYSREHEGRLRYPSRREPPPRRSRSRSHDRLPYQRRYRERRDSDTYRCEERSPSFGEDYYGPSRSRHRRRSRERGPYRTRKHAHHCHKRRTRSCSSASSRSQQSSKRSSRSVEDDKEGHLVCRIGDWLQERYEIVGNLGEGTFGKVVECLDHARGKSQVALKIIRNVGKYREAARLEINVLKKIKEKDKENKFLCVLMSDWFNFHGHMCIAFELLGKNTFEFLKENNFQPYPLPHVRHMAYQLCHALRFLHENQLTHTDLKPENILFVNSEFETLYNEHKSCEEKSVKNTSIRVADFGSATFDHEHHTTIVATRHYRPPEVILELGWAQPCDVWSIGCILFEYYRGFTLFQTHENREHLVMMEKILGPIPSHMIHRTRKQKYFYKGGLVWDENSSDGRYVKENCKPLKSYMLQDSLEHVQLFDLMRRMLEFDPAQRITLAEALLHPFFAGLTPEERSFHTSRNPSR
Chain of Glycogen synthase kinase-3 alpha (Homo sapiens) (P49840 2-483 limits assumed): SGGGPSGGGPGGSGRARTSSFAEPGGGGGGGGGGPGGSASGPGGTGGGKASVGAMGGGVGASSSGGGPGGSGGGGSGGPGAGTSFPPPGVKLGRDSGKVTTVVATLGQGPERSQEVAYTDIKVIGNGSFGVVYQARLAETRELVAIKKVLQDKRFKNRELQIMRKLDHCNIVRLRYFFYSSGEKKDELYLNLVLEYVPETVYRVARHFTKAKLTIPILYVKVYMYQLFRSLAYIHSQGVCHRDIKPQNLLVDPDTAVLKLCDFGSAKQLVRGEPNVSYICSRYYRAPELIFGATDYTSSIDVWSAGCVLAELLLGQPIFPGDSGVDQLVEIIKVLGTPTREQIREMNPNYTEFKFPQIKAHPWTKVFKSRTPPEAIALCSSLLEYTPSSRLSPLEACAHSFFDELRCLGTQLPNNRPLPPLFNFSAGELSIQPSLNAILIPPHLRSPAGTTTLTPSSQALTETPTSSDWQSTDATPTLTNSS
Chain of Mitogen-activated protein kinase 9 (Homo sapiens) (P45984 whole entry, looked up): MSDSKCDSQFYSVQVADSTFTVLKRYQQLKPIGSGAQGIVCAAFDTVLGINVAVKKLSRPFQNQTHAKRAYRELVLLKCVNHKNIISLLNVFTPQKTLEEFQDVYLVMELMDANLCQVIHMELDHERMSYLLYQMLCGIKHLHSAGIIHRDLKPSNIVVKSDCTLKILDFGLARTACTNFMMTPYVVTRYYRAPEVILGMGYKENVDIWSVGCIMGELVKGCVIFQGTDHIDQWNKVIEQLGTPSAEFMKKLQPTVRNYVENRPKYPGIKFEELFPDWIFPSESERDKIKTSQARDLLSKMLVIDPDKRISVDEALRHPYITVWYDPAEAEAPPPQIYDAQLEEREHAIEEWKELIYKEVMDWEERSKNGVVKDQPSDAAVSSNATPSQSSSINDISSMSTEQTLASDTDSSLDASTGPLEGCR
Chain of Mitogen-activated protein kinase 3 (Homo sapiens) (P27361 whole entry): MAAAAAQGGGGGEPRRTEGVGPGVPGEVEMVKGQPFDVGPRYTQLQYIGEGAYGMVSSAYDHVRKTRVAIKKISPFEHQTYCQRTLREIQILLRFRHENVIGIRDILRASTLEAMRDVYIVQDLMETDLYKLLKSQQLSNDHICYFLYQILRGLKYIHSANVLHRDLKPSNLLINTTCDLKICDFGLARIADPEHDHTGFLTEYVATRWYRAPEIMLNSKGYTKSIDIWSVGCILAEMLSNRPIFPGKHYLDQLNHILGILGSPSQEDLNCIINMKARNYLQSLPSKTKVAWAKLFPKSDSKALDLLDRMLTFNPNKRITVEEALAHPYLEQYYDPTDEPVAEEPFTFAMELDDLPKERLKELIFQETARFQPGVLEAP

By inhibition is commonly meant the change of the read-out against control, counted positive when it falls. For the compound `CCc1cccc(NC(=O)Nc2ccc(Oc3ccc4nc(NC(=O)OC)[nH]c4c3)cc2)c1`, the inhibition in assay [1] was found to be 0.82%; in assay [2], 0.05%; in assay [3], 1.26%; in [4], 0.7%; in [5], 1.1%; in assay [6] it was 0.73%. Further, the inhibition stood at 1.13% in assay [7]; 1.53% in assay [8]; 4.83% in assay [9]; 1.88% in [10]; 6.49% in assay [11]; 1.47% in assay [12]. In addition, the inhibition in assay [13] was 4.9%; in assay [14], 7.33%; in [15], 13.9%; in [16] it was 2.67%; in assay [17], 1.01%; in assay [18], 2.12%. In addition, the inhibition was found to be 0.03% in [19] and 2.25% in assay [20].

Take `COC(=O)Nc1nc2cc(Oc3cccc(NC(=O)Nc4cc(C(F)(F)F)ccc4F)c3)ccc2[nH]1`: the inhibition in assay [1] is 0.16%; in [2], -0.01%; in [3], 2.54%; in [4], -0.21%; in [5], 1.68%; in [6], -0.32%. Also, the inhibition in [7] was -0.02%; in [8], 1.75%; in assay [9], 7.54%; in assay [10], 0.73%; in assay [11], 6.36%; in assay [12] it was -3.75%. Moreover, the inhibition in assay [13] was -1.32%; in [14], -1.03%; in assay [15], 11.4%; in assay [16], 2.79%; in [17], 1.58%; in [18] it was -0.65%. The figures for the inhibition in assay [19] and in assay [20] were 0.3% and -0.17%, respectively.

Consider `CCN1CCC(CC(=O)Nc2n[nH]c3nc(-c4cccs4)c(Br)cc23)CC1`, for which the inhibition in assay [1] is 4.44%; in assay [2], 4.33%; in assay [3], 20.6%; in assay [4], 4.83%; in [5], 22.3%; in [6], -0.64%. In addition, the inhibition was 14% in [7]; 46.6% in [8]; 78.3% in assay [9]; 26.6% in assay [10]; 68.7% in assay [11]; 3.88% in assay [12]. Also, the inhibition was 6.48% in assay [13]; 2.06% in assay [14]; 8.88% in assay [15]; -5.62% in assay [16]; -3.11% in assay [17]; -4.72% in assay [18]. Also, the results for the inhibition in assay [19] and in assay [20] were -6.9% and -1.1%, respectively.

With `Fc1cccc(COc2ccc(Nc3ncnc4sc(-c5cccs5)cc34)cc2Cl)c1`, the inhibition in assay [1] is -0.15%; in [2], 1.88%; in [3], 6.51%; in assay [4] it was 1.39%; in assay [5], 2.06%; in [6], -1.01%. Further, the inhibition in assay [7] is 1.17%; in assay [8], 1.69%; in assay [9], 6.14%; in assay [10] it was 1.97%; in [11] it was 5.88%; in assay [12], -5.41%. Also, the inhibition in [13] was 2.04%; in assay [14], 0.33%; in assay [15], 1.31%; in assay [16], 0.62%; in [17] it was 1.01%; in [18] it was 2.17%. Also, the inhibition stood at 1.6% in assay [19] and 1.1% in assay [20].

Regarding `NS(=O)(=O)c1cccc(-c2ccc3c(NC(=O)C4CC4)n[nH]c3c2)c1`, the inhibition is 1.36% in [1]; 2.96% in assay [2]; 3.42% in assay [3]; 2.16% in assay [4]; 3.65% in [5]; -1.18% in assay [6]. The inhibition in [7] is -0.6%; in assay [8], 1.01%; in [9], 3.15%; in assay [12] it was -0.23%; in assay [13], 0.61%; in assay [14] it was 0.1%. In addition, the inhibition was 1.04% in assay [15]; -7.07% in assay [16]; -5.26% in [17]; -2.53% in assay [18]; -5.17% in [19]; 0.73% in [20].

Take `NC(=O)c1ccc(-c2nc(-c3ccccn3)c(-c3ccc4c(c3)OCO4)[nH]2)cc1`: the inhibition in assay [1] was 1.76%; in assay [2], 1.47%; in [3], 3.08%; in assay [4], -0.77%; in assay [5], 0.83%; in assay [6], 1.43%. For the same compound, the inhibition was 1.31% in assay [7]; 2.47% in [8]; 3.92% in assay [9]; 1.88% in [10]; 6.9% in [11]; -0.15% in [12]. Moreover, the inhibition in assay [13] turned out to be 2.8%; in assay [14], 1.68%; in [15], 1.67%; in assay [16], 1.97%; in [17], 5.34%; in assay [18] it was 2.52%. Moreover, the inhibition in [19] was found to be 1.22%; in [20], 1.34%.

As for `O=C1NC(=O)C(c2ccccc2Cl)=C1Nc1cccc(O)c1`, the inhibition in assay [1] was 21.8%; in assay [2], 8.06%; in assay [3], 38.5%; in assay [4] it was 2.78%; in assay [5], 15.2%; in assay [6], 3.09%. In addition, the inhibition turned out to be 2.96% in [7]; 1.81% in [12]; 7.57% in assay [13]; 0.96% in [14]; 3.38% in assay [15]; 2.21% in [16]. Further, the inhibition in assay [17] is 2.41%; in assay [18] it was 2.64%; in assay [19], 2.43%; in assay [20], 2.98%.

`CC1=C(C(=O)Nc2ccc3[nH]ncc3c2)C(c2ccc(F)cc2)NC(=O)N1` (configuration not stated): the inhibition in assay [1] was 1.47%; in assay [2] it was 1.78%; in [3] it was 1.58%; in assay [4], -0.22%; in assay [5], 3.29%; in assay [6], 0.94%. Besides, the inhibition is 2.08% in [7]; -0.66% in assay [8]; -0.33% in assay [9]; -0.1% in assay [10]; 1.6% in [11]; -0.95% in assay [12]. Moreover, the inhibition in assay [13] was -0.69%; in [14] it was -0.2%; in assay [15], -0.66%; in [16], 1.75%; in [17], 0.78%; in assay [18], 1.62%. The inhibition turned out to be 4.83% in [19] and 2.23% in [20].

As to `O=C(Nc1n[nH]c2nc(-c3ccco3)c(Br)cc12)C1CC1`, the inhibition in assay [1] turned out to be 2.72%; in assay [2] it was 1.71%; in [3], 4.33%; in assay [4], 0.48%; in [5] it was 3.25%; in assay [6], 3.03%. Moreover, the inhibition was 4.31% in assay [7]; 36.9% in assay [8]; 80.6% in assay [9]; -1.07% in assay [12]; 3.67% in [13]; 0.54% in assay [14]. Further, the inhibition in [15] is 2.1%; in assay [16], 2.66%; in assay [17], 3.7%; in assay [18] it was -0.07%; in assay [19], 5.13%; in [20], 5.33%.

As to `CS(=O)(=O)CCNCc1ccc(-c2ccc3ncnc(Nc4ccc(OCc5ccccc5)c(Cl)c4)c3c2)o1`, the inhibition is -0.47% in [1]; 2.24% in assay [2]; 1.73% in [3]; 1.31% in [4]; 2.67% in assay [5]; -0.23% in assay [6]. Besides, the inhibition in assay [7] was 1.41%; in assay [8], 1.58%; in assay [9] it was 4.24%; in assay [10], 2.15%; in assay [11], 3.95%; in assay [12] it was -2.41%. Moreover, the inhibition was 2.91% in assay [13]; 4.33% in [14]; 7.49% in assay [15]; -0.54% in [16]; 1.16% in assay [17]; 2.06% in [18]. Moreover, the inhibition turned out to be 1.18% in [19] and 1.84% in assay [20].

Consider `CCn1c(-c2nonc2N)nc2cncc(C(=O)N3CC[C@H](N)C3)c21`, for which the inhibition in [1] is 1.82%; in [2] it was 12.7%; in [3], 49.4%; in assay [4], 7.9%; in [5], 44.4%; in [6], 15%. Moreover, the inhibition in [7] is 59.5%; in [8], 3.29%; in assay [9] it was 19.3%; in assay [10], 2.36%; in [11] it was 12.1%; in [12], 1.36%. In addition, the inhibition turned out to be 8.14% in [13]; 0.99% in assay [14]; 3% in assay [15]; 8.24% in assay [16]; 9.12% in assay [17]; 4.87% in [18]. Moreover, the inhibition stood at 7.62% in assay [19] and 3.48% in [20].
